Data as given in the supplement of paper PMC10849652.
The full data set covers some 8,800 targets. This sample favours those with a hit. About 0.5% of all pairs of compound and target were hits. A number with no mark means an inactive call.

Columns and labels:
Assay in all cases: log2 fold change, soluble protein after heating vs DMSO (PISA); higher = thermal stabilisation; K562 lysate, 10 uM; active = over 0.2 and 3.5 SD of the protein, either way, in both replicates (recomputed)
[1] = compound: NCC(=O)Nc1ccc(-n2nc(C(F)(F)F)cc2-c2ccc3c(ccc4ccccc43)c2)cc1
Outline: (§1)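 Dounce homogenisation of K562 pellets in PBS pH 7.4 with 1 mM MgCl2 produced a crude extract, used at 1 mg/mL protein. Exposure to 10 μM compound lasted 30 min, and aliquots were then heated for 3 min across 48°C-58°C, pooled and brought to 0.5% NP-40 at 4°C. The supernatant after 21,000xg for 90 min was quantified by TMTpro 16plex LC-MS/MS with channel sums equalised. Duplicate values are given as log-two fold change in thermal stability relative to solvent controls.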

vorinostat = compound: O=C(CCCCCCC(=O)Nc1ccccc1)NO [vorinostat]
Outline: as §1

silmitasertib = compound: O=C(O)c1ccc2c(c1)nc(Nc1cccc(Cl)c1)c1ccncc12 [silmitasertib]
Outline: as §1

[2] = compound: O=C1NC(=O)C(c2cnc3ccccn23)=C1c1cn2c3c(cc(F)cc13)CN(C(=O)N1CCCCC1)CC2
Outline: as §1

entospletinib = compound: c1cn2cc(-c3ccc4cn[nH]c4c3)nc(Nc3ccc(N4CCOCC4)cc3)c2n1 [entospletinib]
Outline: as §1

Chain of UniProt Q96BI1 (Q96BI1 whole entry, looked up): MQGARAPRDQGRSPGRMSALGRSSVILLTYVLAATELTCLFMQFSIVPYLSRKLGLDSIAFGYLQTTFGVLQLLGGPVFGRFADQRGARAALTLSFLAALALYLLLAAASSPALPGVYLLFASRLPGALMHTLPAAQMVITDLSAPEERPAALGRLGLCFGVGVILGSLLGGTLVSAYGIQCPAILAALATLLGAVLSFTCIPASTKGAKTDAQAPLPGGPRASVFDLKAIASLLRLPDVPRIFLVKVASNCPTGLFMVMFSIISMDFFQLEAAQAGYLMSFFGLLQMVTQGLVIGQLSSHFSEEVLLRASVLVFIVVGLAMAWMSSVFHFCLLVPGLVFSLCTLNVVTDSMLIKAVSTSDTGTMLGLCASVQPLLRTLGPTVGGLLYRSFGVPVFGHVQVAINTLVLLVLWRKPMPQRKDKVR
Chain of UniProt Q92540 (Q92540 whole entry, looked up): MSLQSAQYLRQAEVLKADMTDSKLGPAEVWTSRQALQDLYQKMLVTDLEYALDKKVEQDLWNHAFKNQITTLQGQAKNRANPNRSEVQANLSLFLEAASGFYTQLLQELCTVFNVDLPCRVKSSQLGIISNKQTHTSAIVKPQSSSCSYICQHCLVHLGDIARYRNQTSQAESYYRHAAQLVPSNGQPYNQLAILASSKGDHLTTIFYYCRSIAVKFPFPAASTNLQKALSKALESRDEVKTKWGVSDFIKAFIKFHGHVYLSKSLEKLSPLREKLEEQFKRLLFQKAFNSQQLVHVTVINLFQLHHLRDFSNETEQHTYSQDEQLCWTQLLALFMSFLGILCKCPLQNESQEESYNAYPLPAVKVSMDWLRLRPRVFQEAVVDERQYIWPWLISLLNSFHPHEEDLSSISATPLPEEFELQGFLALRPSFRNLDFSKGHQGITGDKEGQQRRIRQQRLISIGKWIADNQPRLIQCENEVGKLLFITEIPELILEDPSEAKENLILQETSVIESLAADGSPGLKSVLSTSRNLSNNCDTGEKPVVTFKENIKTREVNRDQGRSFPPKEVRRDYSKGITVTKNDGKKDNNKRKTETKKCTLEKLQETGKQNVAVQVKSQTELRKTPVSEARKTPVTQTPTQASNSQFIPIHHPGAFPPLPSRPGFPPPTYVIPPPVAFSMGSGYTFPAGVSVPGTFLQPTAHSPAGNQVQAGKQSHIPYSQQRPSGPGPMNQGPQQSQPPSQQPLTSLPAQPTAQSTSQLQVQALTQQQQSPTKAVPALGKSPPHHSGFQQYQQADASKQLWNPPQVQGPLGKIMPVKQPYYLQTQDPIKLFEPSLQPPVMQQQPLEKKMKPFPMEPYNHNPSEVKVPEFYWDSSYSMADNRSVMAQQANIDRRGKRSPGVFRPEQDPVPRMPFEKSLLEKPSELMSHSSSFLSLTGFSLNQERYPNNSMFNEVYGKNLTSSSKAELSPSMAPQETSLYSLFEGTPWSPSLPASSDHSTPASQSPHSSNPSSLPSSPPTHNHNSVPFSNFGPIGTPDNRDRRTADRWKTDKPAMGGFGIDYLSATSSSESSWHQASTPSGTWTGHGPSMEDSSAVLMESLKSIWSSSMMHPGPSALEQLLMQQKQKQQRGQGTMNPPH
Chain of UniProt P52630 (P52630 whole entry, looked up): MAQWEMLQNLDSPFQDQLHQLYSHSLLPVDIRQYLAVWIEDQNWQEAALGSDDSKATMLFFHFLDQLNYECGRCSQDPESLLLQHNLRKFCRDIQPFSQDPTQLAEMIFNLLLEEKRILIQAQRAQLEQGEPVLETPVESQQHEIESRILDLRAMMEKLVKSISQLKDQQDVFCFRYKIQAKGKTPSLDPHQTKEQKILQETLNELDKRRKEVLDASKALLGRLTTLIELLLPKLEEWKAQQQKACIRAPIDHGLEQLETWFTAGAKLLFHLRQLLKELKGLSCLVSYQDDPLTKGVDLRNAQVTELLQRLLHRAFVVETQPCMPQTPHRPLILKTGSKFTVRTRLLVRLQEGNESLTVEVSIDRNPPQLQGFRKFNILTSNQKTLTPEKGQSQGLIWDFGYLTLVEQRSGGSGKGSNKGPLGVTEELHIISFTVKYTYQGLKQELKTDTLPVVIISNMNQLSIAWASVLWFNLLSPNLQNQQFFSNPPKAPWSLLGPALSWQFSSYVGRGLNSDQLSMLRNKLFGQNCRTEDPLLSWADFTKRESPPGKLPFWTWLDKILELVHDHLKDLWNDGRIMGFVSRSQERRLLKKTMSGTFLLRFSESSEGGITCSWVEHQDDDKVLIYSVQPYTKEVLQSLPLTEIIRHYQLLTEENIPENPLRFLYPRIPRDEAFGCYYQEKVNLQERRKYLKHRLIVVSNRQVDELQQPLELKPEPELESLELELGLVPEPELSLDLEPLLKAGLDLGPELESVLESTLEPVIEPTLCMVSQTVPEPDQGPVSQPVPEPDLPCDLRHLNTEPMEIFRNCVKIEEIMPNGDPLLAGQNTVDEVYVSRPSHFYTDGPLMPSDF
Chain of UniProt P51532 (P51532 whole entry, looked up): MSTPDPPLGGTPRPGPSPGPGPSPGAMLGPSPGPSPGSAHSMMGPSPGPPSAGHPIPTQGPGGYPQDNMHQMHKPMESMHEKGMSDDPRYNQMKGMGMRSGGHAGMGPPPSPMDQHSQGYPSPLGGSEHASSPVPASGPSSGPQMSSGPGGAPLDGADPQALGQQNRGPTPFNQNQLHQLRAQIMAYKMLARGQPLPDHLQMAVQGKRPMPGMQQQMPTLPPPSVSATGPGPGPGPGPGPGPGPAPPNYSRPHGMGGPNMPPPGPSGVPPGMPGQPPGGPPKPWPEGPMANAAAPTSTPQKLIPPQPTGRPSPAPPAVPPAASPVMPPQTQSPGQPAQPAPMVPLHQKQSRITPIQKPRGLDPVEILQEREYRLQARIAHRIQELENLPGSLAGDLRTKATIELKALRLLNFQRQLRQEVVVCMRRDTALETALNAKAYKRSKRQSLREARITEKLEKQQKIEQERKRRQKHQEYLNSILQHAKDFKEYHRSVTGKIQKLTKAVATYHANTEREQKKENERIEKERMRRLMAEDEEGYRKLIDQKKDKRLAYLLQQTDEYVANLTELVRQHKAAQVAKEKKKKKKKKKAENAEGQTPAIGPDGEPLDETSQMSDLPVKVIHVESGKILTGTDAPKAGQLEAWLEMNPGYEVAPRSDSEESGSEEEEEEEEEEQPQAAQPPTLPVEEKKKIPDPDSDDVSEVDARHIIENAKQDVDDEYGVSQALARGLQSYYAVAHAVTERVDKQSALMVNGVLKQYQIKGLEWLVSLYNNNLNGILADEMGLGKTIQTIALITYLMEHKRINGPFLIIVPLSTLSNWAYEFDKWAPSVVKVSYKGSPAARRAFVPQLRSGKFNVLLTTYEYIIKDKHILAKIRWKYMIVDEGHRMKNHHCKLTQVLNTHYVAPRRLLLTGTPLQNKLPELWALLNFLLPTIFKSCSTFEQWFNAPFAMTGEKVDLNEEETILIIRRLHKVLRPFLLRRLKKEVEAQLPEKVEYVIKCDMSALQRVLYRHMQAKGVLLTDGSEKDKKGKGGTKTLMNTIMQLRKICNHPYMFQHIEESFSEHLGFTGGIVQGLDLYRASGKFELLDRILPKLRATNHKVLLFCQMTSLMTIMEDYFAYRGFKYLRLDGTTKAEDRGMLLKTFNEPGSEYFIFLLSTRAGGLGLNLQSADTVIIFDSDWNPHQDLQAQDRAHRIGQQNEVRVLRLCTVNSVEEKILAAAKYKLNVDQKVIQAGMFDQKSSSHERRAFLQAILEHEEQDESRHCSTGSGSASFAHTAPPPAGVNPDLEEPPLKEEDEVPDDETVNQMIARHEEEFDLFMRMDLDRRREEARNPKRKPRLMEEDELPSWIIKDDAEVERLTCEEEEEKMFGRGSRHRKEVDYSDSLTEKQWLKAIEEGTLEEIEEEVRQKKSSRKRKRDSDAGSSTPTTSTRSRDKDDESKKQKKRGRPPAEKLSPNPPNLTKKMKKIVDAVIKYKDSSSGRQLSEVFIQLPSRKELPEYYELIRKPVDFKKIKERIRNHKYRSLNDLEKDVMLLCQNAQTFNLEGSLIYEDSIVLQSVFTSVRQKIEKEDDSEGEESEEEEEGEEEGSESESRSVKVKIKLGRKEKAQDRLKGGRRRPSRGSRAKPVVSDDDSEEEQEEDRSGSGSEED
Chain of UniProt Q9BXS9 (Q9BXS9 whole entry, looked up): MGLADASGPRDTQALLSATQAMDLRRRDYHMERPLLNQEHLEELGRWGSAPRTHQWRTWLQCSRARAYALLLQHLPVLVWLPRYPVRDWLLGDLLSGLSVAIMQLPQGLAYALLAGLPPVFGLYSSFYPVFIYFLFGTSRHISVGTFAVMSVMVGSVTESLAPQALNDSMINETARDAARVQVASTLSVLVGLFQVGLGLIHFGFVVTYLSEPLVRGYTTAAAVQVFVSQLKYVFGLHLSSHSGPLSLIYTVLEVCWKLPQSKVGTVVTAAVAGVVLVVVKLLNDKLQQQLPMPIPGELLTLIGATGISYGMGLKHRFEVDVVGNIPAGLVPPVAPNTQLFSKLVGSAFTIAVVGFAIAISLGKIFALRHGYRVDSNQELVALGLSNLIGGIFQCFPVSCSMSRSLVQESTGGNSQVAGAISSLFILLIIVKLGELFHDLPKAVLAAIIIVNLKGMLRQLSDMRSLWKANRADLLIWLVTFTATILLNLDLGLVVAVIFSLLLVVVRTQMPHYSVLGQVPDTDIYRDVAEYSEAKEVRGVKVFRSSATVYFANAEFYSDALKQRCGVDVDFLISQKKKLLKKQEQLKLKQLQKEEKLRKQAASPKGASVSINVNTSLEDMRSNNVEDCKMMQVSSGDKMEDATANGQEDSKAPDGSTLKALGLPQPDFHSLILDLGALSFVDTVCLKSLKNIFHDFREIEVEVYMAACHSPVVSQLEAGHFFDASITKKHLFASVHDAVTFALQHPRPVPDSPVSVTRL
Chain of UniProt P62318 (P62318 whole entry, looked up): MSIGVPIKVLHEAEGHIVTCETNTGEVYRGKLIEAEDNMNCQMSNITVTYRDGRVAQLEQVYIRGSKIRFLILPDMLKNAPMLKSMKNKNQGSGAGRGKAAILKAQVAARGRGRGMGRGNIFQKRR
Chain of UniProt Q8NHG7 (Q8NHG7 whole entry, looked up): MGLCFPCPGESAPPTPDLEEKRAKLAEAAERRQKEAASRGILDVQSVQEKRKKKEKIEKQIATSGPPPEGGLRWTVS

| Target | log2 fold change [1] | log2 fold change (vorinostat) | log2 fold change (silmitasertib) | log2 fold change [2] | log2 fold change (entospletinib) |
| --- | --- | --- | --- | --- | --- |
| SYF2 (UniProt O95926) | -0.047 | 0.092 | -0.059 | -0.014 | -0.059 |
| STK39 (UniProt Q9UEW8) | -0.01 | -0.633 (active) | 0.028 | -0.006 | -0.026 |
| SKA3 (UniProt Q8IX90) | -0.007 | -0.247 (active) | 0 | -0.022 | 0.006 |
| SLC40A1 (UniProt Q9NP59) | 0.005 | 0.046 | 0 | -0.016 | 0.022 |
| SMN1 (UniProt Q16637) | -0.014 | -0.278 (active) | 0.035 | 0.052 | -0.024 |
| SPC25 (UniProt Q9HBM1) | 0.026 | -0.266 (active) | 0 | 0.016 | -0.004 |
| SUZ12 (UniProt Q15022) | -0.064 | -0.156 | 0.023 | 0.021 | 0.043 |
| SNRNP40 (UniProt Q96DI7) | 0.01 | 0.233 | -0.012 | 0.022 | 0.03 |
| SLC7A5 (UniProt Q01650) | 0.034 | 0.109 | -0.04 | 0.013 | 0.03 |
| SPHK1 isoform 2 (UniProt Q9NYA1) | 0.091 | -0.408 | 0.089 | -0.167 | 0.032 |
| SH3GL1 (UniProt Q99961) | -0.012 | -0.245 (active) | 0 | 0.009 | -0.004 |
| SPPL2A (UniProt Q8TCT8) | 0.407 | -0.106 | -0.069 | 0.047 | 0.141 |
| STK4 (UniProt Q13043) | 0.054 | -0.134 | 0.024 | 0.041 | 0.047 |
| SLC29A2 (UniProt Q14542) | -0.045 | 0.139 | 0.117 | 0.031 | -0.06 |
| SMYD3 (UniProt Q9H7B4) | 0.044 | -0.202 (active) | 0.029 | -0.003 | -0.008 |
| SKP2 (UniProt Q13309) | -0.07 | -0.203 | 0.012 | 0.009 | -0.103 |
| SOAT1 (UniProt P35610) | 0.014 | 0.005 | 0 | -0.037 | 0.015 |
| SLC12A6 (UniProt Q9UHW9) | 0.009 | 0.15 | -0.045 | 0.003 | 0.013 |
| STK3 isoform 2 (UniProt Q13188) | 0.034 | -0.05 | 0.022 | 0.025 | -0.003 |
| SNRPD3 (UniProt P62318) | -0.011 | 0.12 | -0.023 | 0.008 | -0.027 |
| SPR (UniProt P35270) | -0.037 | -0.199 | 0.308 | 0.219 | 0.003 |
| STK25 (UniProt O00506) | -0.024 | -0.06 | 0.051 | -0.03 | -0.043 |
| SP1 (UniProt P08047) | 0.001 | -0.376 (active) | -0.045 | 0.081 | -0.006 |
| SPAG5 (UniProt Q96R06) | 0.038 | -0.298 (active) | 0.042 | -0.007 | 0.008 |
| SPNS1 (UniProt Q9H2V7) | 0.086 | -0.022 | 0.033 | -0.025 | -0.045 |
| SRSF7 (UniProt Q16629) | 0.02 | 0.134 | -0.052 | -0.014 | -0.013 |
| SPIRE1 (UniProt Q08AE8) | 0.092 | 0.15 | -0.02 | -0.129 | 0.076 |

| Target | log2 fold change [1] | log2 fold change (vorinostat) | log2 fold change (silmitasertib) | log2 fold change [2] | log2 fold change (entospletinib) |
| --- | --- | --- | --- | --- | --- |
| SLC27A2 (UniProt O14975) | -0.108 | -0.237 | 0.08 | 0.367 | -0.023 |
| STN1 (UniProt Q9H668) | -0.03 | -0.2 | -0.111 | 0.126 | 0.049 |
| SLC26A6 (UniProt Q9BXS9) | 0.012 | 0.048 | 0.03 | 0.021 | -0.111 |
| SQLE (UniProt Q14534) | 0.01 | 0.103 | -0.056 | -0.042 | 0.029 |
| SRSF2 (UniProt Q01130) | 0.023 | 0.087 | -0.017 | -0.043 | -0.055 |
| SHKBP1 (UniProt Q8TBC3) | -0.031 | -0.069 | -0.06 | 0.01 | -0.218 |
| SLC22A18 (UniProt Q96BI1) | -0.136 | -0.044 | 0.006 | 0.004 | 0.013 |
| SNRPD2 (UniProt P62316) | 0 | 0.147 | -0.021 | 0.015 | 0.001 |
| SSB (UniProt P05455) | 0.027 | 0.081 | 0.01 | 0.032 | 0.005 |
| TAF9 (UniProt Q16594) | 0.002 | -0.099 | -0.011 | -0.003 | -0.017 |
| STK36 (UniProt Q9NRP7) | 0.283 | 0.143 | -0.032 | 0.101 | -0.031 |
| SPATS2 (UniProt Q86XZ4) | -0.047 | -0.507 (active) | 0.002 | -0.049 | 0.176 |
| STAT2 (UniProt P52630) | -0.018 | -0.254 (active) | 0.063 | -0.017 | 0.011 |
| SND1 (UniProt Q7KZF4) | 0.001 | -0.414 (active) | 0.048 | 0.013 | 0.013 |
| SOX5 (UniProt P35711) | -0.036 | -0.014 | 0.099 | -0.027 | -0.083 |
| SLC25A38 (UniProt Q96DW6) | -0.093 | 0.109 | 0.129 | -0.019 | -0.075 |
| STARD3 isoform 3 (UniProt Q14849) | 0.022 | 0.065 | 0.047 | 0.03 | -0.025 |
| SPATA5L1 (UniProt Q9BVQ7) | 0.029 | -0.408 (active) | 0.138 | 0.035 | -0.021 |
| SH3GL3 isoform 3 (UniProt Q99963) | 0.108 | -0.091 | 0.028 | 0.01 | 0.01 |
| SLC16A1 (UniProt P53985) | 0.004 | -0.62 (active) | -0.012 | -0.01 | 0.012 |
| TANGO6 (UniProt Q9C0B7) | 0.007 | -0.389 (active) | 0.019 | -0.037 | -0.009 |
| SMTN isoform 6 (UniProt P53814) | -0.021 | -0.088 | -0.007 | -0.034 | 0.013 |
| SVIP (UniProt Q8NHG7) | 0.023 | 0.171 | -0.041 | -0.013 | -0.012 |
| SMARCA4 (UniProt P51532) | 0.015 | -0.246 (active) | 0.021 | -0.028 | -0.008 |
| SMG7 (UniProt Q92540) | 0.158 | -0.053 | 0.027 | -0.035 | 0.054 |
| TADA3 (UniProt O75528) | 0.018 | -0.289 (active) | -0.021 | 0.034 | 0.009 |
